Results reported in PubChem BioAssay AID1240 (Sanford-Burnham Center for Chemical Genomics, 2008).
About 800 (1.6%) of roughly 50,000 compounds showed an effect of 50% or more. The full list was thinned out, with strong results kept by preference.

The compounds below were run against Bcl-2-like protein 10 (Homo sapiens) (UniProt Q9HD36) (assay: TR3 peptide-Bcl-B binding displacers, biochemical primary FP assay, phenotype converters (AID 1240;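 note: 0% = Bcl-B with tracer peptide and DMSO and 100% = tracer peptide lacking Bcl-B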)). Details: GST-Bcl-B / FITC-TR3 peptide fluorescence polarization; stronger effect = higher value; compound at 3.75 mg/L.
Bcl-2-like protein 10 (Homo sapiens), sequence (Q9HD36 whole entry, looked up): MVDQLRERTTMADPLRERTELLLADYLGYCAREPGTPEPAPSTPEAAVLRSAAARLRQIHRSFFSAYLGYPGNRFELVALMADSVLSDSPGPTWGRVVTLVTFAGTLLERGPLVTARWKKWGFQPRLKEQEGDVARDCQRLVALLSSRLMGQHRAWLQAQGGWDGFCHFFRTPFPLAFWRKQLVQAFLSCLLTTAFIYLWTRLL
Work on O=c1oc(/C=C\c2ccccc2)nc2ccc(Br)cc12 yielded a displacement of 10.7%.
For Clc1ccc(CN2CCN(/N=C\c3ccc(OCc4ccccc4)cc3)CC2)cc1, the displacement was -9.5%.
Cc1c(-c2nc(-c3ccncc3)no2)cccc1[N+](=O)[O-] showed a displacement of 0.7%.
For C=CCNC(=O)c1ccc(OCc2ccccc2)cc1, the displacement was 10.2%.
Compound CC(=O)c1ccc2c3c(onc13)-c1ccccc1C2=O has a displacement of 2.4%.
Compound O=C1S/C(=C\c2ccc(Br)o2)C(=O)N1c1ccc(Cl)cc1 has a displacement of 88.9%.
COc1ccc(-c2cc(=O)oc3cc(OC(C)=O)ccc23)cc1 was tested, and the displacement was -5.1%.
Compound O=C(c1nn2c(C(F)(F)F)cc(-c3ccco3)nc2c1Cl)N1CCN(Cc2ccccc2)CC1 has a displacement of 1.1%.
Work on O=C1OC(c2ccccc2F)=N/C1=C\c1ccc(Br)cc1 yielded a displacement of 9%.
O=C(/C=C/c1ccc(S(=O)(=O)Nc2ccccc2)cc1)C1C(=O)c2ccccc2C1=O was tested, and the displacement was 31.1%.
Work on Cc1cccc(N2C(=O)S/C(=C/c3ccc(N(C)C)cc3)C2=O)c1 yielded a displacement of 95.7%.
In the case of CCOc1ccc(-c2c(C#N)c(N)nc3sc(C#N)c(N)c23)cc1, the displacement is reported as -1.4%.
COc1ccc(-c2cc(C(F)(F)F)n3nc(C(=O)NCCCn4ccnc4)c(Cl)c3n2)cc1 was tested, and the displacement was 105%.
COc1ccccc1-n1c(O)c(C=Nc2ccccc2Cl)c(=O)[nH]c1=O showed a displacement of 1.2%.
In the case of COc1cc(/C=C2\C=C(c3ccc(Br)cc3)OC2=O)c([N+](=O)[O-])cc1OC, the displacement is reported as 55%.
N#C/C(=C\c1ccc(-c2ccc(Cl)cc2)o1)c1ccccc1 gave a displacement of 130%.
For O=C(Cn1c2ccccc2c(=O)c2ccccc21)N/N=C/c1cc([N+](=O)[O-])ccc1N1CCCCCC1, the displacement was -7%.
Work on Cc1cc(C)cc(N2C(=O)NC(=O)/C(=C\c3cn(C)c4ccccc34)C2=O)c1 yielded a displacement of 144%.
With COc1cccc(-c2nnc(NC(=O)/C=C/c3ccccc3)s2)c1 the displacement was 51.4%.
Compound O=C1NC(=S)NC(=O)C1=Cc1ccc(Oc2ccc([N+](=O)[O-])cn2)cc1 has a displacement of 10.5%.
With COC(=O)c1ccc(N/C=C\C(=O)c2ccc3c(c2)OCO3)cc1 the displacement was 23.7%.
CCOn1c(=O)c(-c2ccccc2)[n+]([O-])c2ccccc21 showed a displacement of 18.9%.
In the case of CCCC(=O)Nc1ccc(-c2nc3cc(C)c(C)cc3o2)cc1, the displacement is reported as 14.7%.
Compound O=C(CC1S\C(=N/N=C/C=C/c2ccccc2)NC1=O)Nc1ccc(C(=O)O)cc1 (stereo not drawn) has a displacement of 41.6%.
CCOc1ccc(C(=O)Nc2ccc3c4c(cccc24)CC3)cc1[N+](=O)[O-] gave a displacement of 14.7%.
COc1ccc(N2C(=O)NC(=O)/C(=C/c3ccc(-c4ccc([N+](=O)[O-])cc4C)o3)C2=O)cc1 showed a displacement of 13.6%.
CCCS(=O)(=O)c1c(S(=O)(=O)CCC)c2c(C)cccn2c1C(N)=O was tested, and the displacement was -9.8%.
Work on Cc1no[n+]([O-])c1COc1cccc(/C=C2\SC(=S)NC2=O)c1 yielded a displacement of -27.6%.
COc1cc(C(=O)Nc2nnc(CC(=O)NCc3ccccc3)s2)cc(OC)c1OC gave a displacement of -14%.
CC(C)CN1C(=O)/C(=C/c2cn(-c3ccccc3)nc2-c2cccs2)SC1=S gave a displacement of 34.6%.
O=C1OC(c2ccccc2Br)=N/C1=C\c1cc2c(cc1Cl)OCO2 was tested, and the displacement was 116%.
For Cc1ccsc1/C=C1\SC(=S)N(c2ccccc2)C1=O, the displacement was 126%.
In the case of COc1ccccc1/C=C1/C(=O)NC(=O)N(c2ccccc2OC)C1=O, the displacement is reported as -2.3%.
Work on COc1ccc(/C=N/Nc2ncc(Br)cn2)cc1 yielded a displacement of -11.3%.
Work on COc1ccccc1N1C(=O)c2cccc3c(N4CCN(C)CC4)ccc(c23)C1=O yielded a displacement of 157%.
Cc1cc(/C=C2/NC(=O)NC2=O)c(C)n1-c1ccc(Cl)cc1 showed a displacement of 10.7%.
With N#Cc1ccccc1N=C1CCCN1Cc1ccccc1 the displacement was 17.4%.
CC(C)(C)c1ccc(/C=C2\NC(=S)NC2=O)cc1 showed a displacement of -20.2%.
Compound CC(C)COc1ccc(C(=O)Nc2ccc(-c3nc4ccccc4o3)cc2)cc1 has a displacement of 10%.
CSc1nc(N)c(C#N)c(-c2ccccc2)c1C#N was tested, and the displacement was -11%.
In the case of O=C(NCc1ccccc1)C(O)(c1ccc(F)cc1)c1ccc(F)cc1, the displacement is reported as -12.1%.
In the case of O=C(c1ccc([N+](=O)[O-])cc1)N1CCN(c2nc(-c3ccccc3)c3cc(Cl)ccc3n2)CC1, the displacement is reported as 17.5%.
Cc1cc(=O)c2c(C)nc(-c3ccccc3)nc2[nH]1 was tested, and the displacement was 31.5%.
For Cc1ccc(S(=O)(=O)NCCOc2ccccc2Cl)cc1[N+](=O)[O-], the displacement was 13%.
Compound COc1ccc(/C=C2\SC(=S)N(CCCC(=O)Nc3ncc(Cc4cccc([N+](=O)[O-])c4)s3)C2=O)cc1OC has a displacement of 59%.
Compound COC(=O)c1ccc(NC(=O)CC2Nc3ccccc3NC2=O)cc1 (stereo not drawn) has a displacement of 108%.
For COc1ccccc1NC(=O)CCN1C(=O)S/C(=C/c2ccc(OC)c(OC)c2)C1=O, the displacement was 34.6%.
O=C1c2ccccc2C(=O)c2c(NC(=O)C3CC4CCC3C4)cccc21 (stereo not drawn) gave a displacement of -7.7%.
Cc1csc(/C(C#N)=C/c2sccc2C)n1 gave a displacement of -12%.
With CCOC(=O)c1c(NC(=O)CC2Nc3ccccc3NC2=O)sc2c1CCCC2 (stereo not drawn) the displacement was 130%.
With COc1cc(C(=O)N2CCN(Cc3cccc(C(F)(F)F)c3)CC2)cc(OC)c1OC the displacement was 3.1%.
For COc1ccc2c(c1)C1C=CCC1C(c1ccc([N+](=O)[O-])cc1)N2 (stereo not drawn), the displacement was -0.8%.
Cc1c(-c2ccc(Cl)cc2)nc2ccccc2c1C(=O)Nc1ccc(F)cc1F showed a displacement of -9.1%.
COc1ccc(N)cc1-n1c(C)ccc1C gave a displacement of 42.5%.
Cc1ccc(C(=O)/C=C/Nc2cccc(O)c2)cc1 was tested, and the displacement was -0.4%.
Compound Cc1ccc(-n2nc3ccc(NC(=O)c4ccco4)cc3n2)cc1 has a displacement of 49.3%.
Work on Cc1ccc(NC(=O)/C(=C/c2ccccc2)c2ccccc2)cc1C yielded a displacement of 12.1%.
Compound COc1ccc(/C=C2\SC(N3CCCC3)=NC2=O)c(OC)c1 has a displacement of -18.5%.
Compound O=C(c1ccccc1)N1CCN(C2CC(=O)N(CCc3ccccc3)C2=O)CC1 (stereo not drawn) has a displacement of 3.9%.
Compound O=C(N=Nc1c(O)[nH]c2ccc(Br)cc12)c1ccc([N+](=O)[O-])cc1 has a displacement of 6.8%.
With O=C(CSc1nc2ccccc2s1)c1ccc2ccccc2c1 the displacement was 11.9%.
For C=CCN1C(=O)/C(=C\c2ccc(C(=O)OC)cc2)C(C(=O)OC)=C1C, the displacement was -14.5%.
Work on N=C(SC1CC(=O)N(c2ccccc2Cl)C1=O)N1N=C(c2cccs2)CC1c1ccc(Br)cc1 (stereo not drawn) yielded a displacement of 1.4%.
O=C(Cn1c(-c2ccccc2)c[n+]2ccsc12)c1ccc([N+](=O)[O-])cc1 showed a displacement of 13.8%.
Nc1cc(-c2ccc(Br)cc2)nn1Cc1ccc(Cl)cc1 was tested, and the displacement was -1.3%.
For CCOC(=O)c1ccc(-c2ccc(/C=C3/SC(=S)N(CC)C3=O)o2)cc1, the displacement was 31%.
O=C(N(c1cccc2ccccc12)C1C=CS(=O)(=O)C1)C(F)(F)F (stereo not drawn) showed a displacement of 66%.
COc1ccc(C2C(C(=O)c3cccs3)=C(O)C(=O)N2c2nncs2)cc1 (stereo not drawn) showed a displacement of 143%.
Compound O=C(Nc1ccc(Br)cc1)c1ccccc1C(F)(F)F has a displacement of 23.2%.
In the case of Cc1cccc(NC(=O)c2cc3c(ccc4ccccc43)oc2=O)n1, the displacement is reported as -7%.
CC(C)(C)c1cc(C2=C(N3CCOCC3)C(=O)c3ccccc3C2=O)cc(C(C)(C)C)c1O gave a displacement of 11.6%.
O=C(O)CCN1C(=O)/C(=C/c2ccc(-c3ccc([N+](=O)[O-])cc3)o2)SC1=S showed a displacement of -59.7%.
CC(=O)Oc1ccc2c(c1)oc(=O)c1c3cc(OC(C)=O)c(OC(C)=O)cc3oc21 gave a displacement of 12.7%.
COc1cccc(/C=C2/N=C(c3ccc(NC(C)=O)cc3)OC2=O)c1 gave a displacement of 33.2%.
Compound C/C(=N\NC(=O)c1ccncc1)c1ccco1 has a displacement of -4.8%.
Work on O=C(Nc1cccc2ccccc12)c1ccc(S(=O)(=O)N2CCCCC2)cc1 yielded a displacement of -8.9%.
Compound Cc1cc(OCCN2CCCC2)ccc1Cl has a displacement of -2.8%.
In the case of CCOc1ccc(/C=C2/NC(=S)NC2=O)cc1, the displacement is reported as 10.8%.
With CNc1ccc([N+](=O)[O-])cc1N/C=C1\CCc2ccccc2C1=O the displacement was 126%.
Compound O=C1NC(=S)N/C1=C/c1ccc(Oc2ccc(C(F)(F)F)cc2[N+](=O)[O-])c(Cl)c1 has a displacement of 88.3%.
COc1ccc(/C=C/C(=O)O)cc1S(=O)(=O)NCc1ccccc1 showed a displacement of 7.2%.
Compound CCOC(=O)C1=C(C)N=c2s/c(=C\c3ccc([N+](=O)[O-])cc3)c(=O)n2C1c1ccc(Cl)cc1 (stereo not drawn) has a displacement of 9.2%.
Cc1ccc(-c2nc3cc(Cl)ccc3o2)cc1NC(=O)c1ccc2ccccc2c1 was tested, and the displacement was 128%.
O=C(NCCCn1ccnc1)c1ccccc1Br gave a displacement of -8.7%.
For CCOC(=O)C1=C(C)N=c2s/c(=C\c3ccc(OCC)cc3)c(=O)n2C1c1ccccc1 (stereo not drawn), the displacement was -1%.
For COc1ccc(/C=N\N2CCN(c3ccccc3)CC2)cc1, the displacement was -0.3%.
With Cc1ccc(-n2c(C)cc(/C=C3\NC(=O)NC3=O)c2C)cc1C the displacement was 11.1%.
In the case of O=C1N/C(=N/N=C\c2ccc(-c3ccc(Cl)cc3)o2)SC1Cc1ccccc1 (stereo not drawn), the displacement is reported as 17%.
With COc1cccc(OCCNC(=O)c2cc(OC)c(OC)c(OC)c2)c1 the displacement was 11.6%.
Cc1ccc2nc(/C(C#N)=C/c3cc(Br)ccc3OCc3ccccc3)[nH]c2c1 was tested, and the displacement was -2.3%.
Cc1c(NC(=O)c2cccs2)cccc1-c1nc2ncccc2o1 was tested, and the displacement was 3.8%.
COc1cc(/C=C(\C#N)c2nc(-c3ccc(-c4ccccc4)cc3)cs2)ccc1O was tested, and the displacement was 112%.
In the case of O=[N+]([O-])c1ccccc1C=Nc1cc2c(cc1Br)OCCO2, the displacement is reported as -4.8%.
For CCOc1cccc(-c2cc(C(=O)Nc3nnc(C)s3)c3ccccc3n2)c1, the displacement was 135%.
For O=C1ON=C(c2ccc(Cl)cc2)/C1=C/c1ccc(O)cc1, the displacement was 4.4%.
With CCOC(=O)C1=C(C)N=c2s/c(=C\c3ccc(OC)c(OC)c3OC)c(=O)n2C1c1ccccc1 (stereo not drawn) the displacement was 210%.
Work on Clc1ccc(OCCCN2CCCCC2)cc1 yielded a displacement of -10%.
COc1cccc(C(=O)Nc2ccc(I)cc2Cl)c1 showed a displacement of 8.2%.
Work on COc1ccc(-c2cc(C(=O)Nc3nc4ccc(S(C)(=O)=O)cc4s3)c3ccccc3n2)cc1OC yielded a displacement of 5%.
With Cc1ccc2c(c1)NC(c1ccc(C)o1)C1=C(CC(C)(C)CC1=O)N2 (stereo not drawn) the displacement was 88.5%.
For COc1cc(/C=C2\C=C(c3ccc(Cl)cc3)OC2=O)cc(Br)c1OC, the displacement was -9.5%.
Cc1cc(/C=C2\C(=O)NC(=O)N(c3cccc(F)c3)C2=O)c(C)n1-c1cccc([N+](=O)[O-])c1 was tested, and the displacement was 12.3%.
Work on CCOc1ccc(-c2csc(-c3cc4ccccc4oc3=O)n2)cc1 yielded a displacement of -2.8%.
